Experimental findings from PubChem BioAssay (EPA / NIEHS) are described below.

Read-out in one experiment: TIMP1, TIMP1 (gene 7076)
The experiment in a line: LTEA_HepaRG_TIMP1: Life Technologies and Expression Analysis (LTEA) Assay for TIMP1 using HepaRG (AID 2283534; active = hit-call score of the fitted dose curve at least 0.9, where 1 is the maximum; inactive = score below 0.9). The settings on record: mRNA level, 48 h; actives raise or lower the signal. A digest of the protocol:
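Bidirectional change in TIMP1 transcript versus 0.5% DMSO, measured by TaqMan qRT-PCR with three housekeeping genes for normalization. HepaRG human liver cells dosed 48 h in duplicate, top concentration 100 uM with half-log dilutions.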

Read-out in experiment [1]: Tumor necrosis factor receptor 1 (TNFRSF1A), TNFRSF1A (gene 7132)
The experiment in a line: LTEA_HepaRG_TNFRSF1A: Life Technologies and Expression Analysis (LTEA) Assay for Tumor necrosis factor receptor 1 (TNFRSF1A) using HepaRG (AID 2283535; active = hit-call score of the fitted dose curve at least 0.9, where 1 is the maximum; inactive = score below 0.9). The conditions noted are these: mRNA level, 48 h; actives raise or lower the signal. A digest of the protocol: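 mRNA measured by qRT-PCR (TaqMan, Fluidigm arrays) against ACTB/GAPDH/POLR2A housekeepers after 48 h chemical exposure of HepaRG cells. Top concentration 100 uM, half-log 8-point series, duplicates; vehicle 0.5% DMSO, both fit directions.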

Read-out in experiment [2]: Thyroid Hormone Responsive (THRSP), THRSP (gene 7069)
As to the kind of experiment: LTEA_HepaRG_THRSP: Life Technologies and Expression Analysis (LTEA) Assay for Thyroid Hormone Responsive (THRSP) using HepaRG (AID 2283536; active = hit-call score of the fitted dose curve at least 0.9, where 1 is the maximum; inactive = score below 0.9). The conditions noted are these: mRNA level, 48 h; actives raise or lower the signal. A digest of the protocol:
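Differentiated human HepaRG cells were exposed in duplicate for 48 h in serum-free induction medium to eight concentrations (top 100 uM, half-log steps, 0.5% DMSO). Expression was quantified by TaqMan qRT-PCR, normalized to ACTB, GAPDH and POLR2A, with bidirectional fitting against DMSO.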

Read-out in experiment [3]: Cellular tumor antigen p53 (Homo sapiens) (UniProt P04637)
The experiment in a line: LTEA_HepaRG_TP53: Life Technologies and Expression Analysis (LTEA) Assay for Tumor Protein P53 (TP53) using HepaRG (AID 2283537; active = hit-call score of the fitted dose curve at least 0.9, where 1 is the maximum; inactive = score below 0.9). The settings on record: mRNA level, 48 h; actives raise or lower the signal. A digest of the protocol: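 Differentiated HepaRG cells in serum-free induction medium exposed 48 h in duplicate to 8 half-log concentrations, top 100 uM, 0.5% DMSO. TP53 mRNA by TaqMan qRT-PCR (Fluidigm), normalized to ACTB, GAPDH, POLR2A; fitted bidirectionally versus DMSO.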

Read-out in experiment [4]: UDP glucuronosyltransferase (UGT1A1), UGT1A1 (gene 54658)
As to the kind of experiment: LTEA_HepaRG_UGT1A1: Life Technologies and Expression Analysis (LTEA) Assay for UDP glucuronosyltransferase (UGT1A1) using HepaRG (AID 2283538; active = hit-call score of the fitted dose curve at least 0.9, where 1 is the maximum; inactive = score below 0.9). The settings on record: mRNA level, 48 h; actives raise or lower the signal. Summed up:
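Differentiated human HepaRG cells in serum-free induction medium were exposed in duplicate for 48 h to eight half-log concentrations up to 100 uM in 0.5% DMSO. UGT1A1 mRNA was quantified by TaqMan qRT-PCR, normalized to ACTB, GAPDH and POLR2A, and fitted bidirectionally against DMSO.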

Read-out in experiment [5]: UDP glucuronosyltransferase (UGT1A6), UGT1A6 (gene 54578)
As to the kind of experiment: LTEA_HepaRG_UGT1A6: Life Technologies and Expression Analysis (LTEA) Assay for UDP glucuronosyltransferase (UGT1A6) using HepaRG (AID 2283539; active = hit-call score of the fitted dose curve at least 0.9, where 1 is the maximum; inactive = score below 0.9). The conditions noted are these: mRNA level, 48 h; actives raise or lower the signal. A digest of the protocol: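 Expression was quantified by TaqMan qRT-PCR on Fluidigm arrays with ACTB/GAPDH/POLR2A normalization and bidirectional fitting against 0.5% DMSO. HepaRG cells (~100,000/well) were treated in duplicate for 48 h at eight half-log concentrations up to 100 uM in serum-free induction medium.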

Read-out in experiment [6]: X-box binding protein 1 (XBP1), XBP1 (gene 7494)
As to the kind of experiment: LTEA_HepaRG_XBP1: Life Technologies and Expression Analysis (LTEA) Assay for X-box binding protein 1 (XBP1) using HepaRG (AID 2283540; active = hit-call score of the fitted dose curve at least 0.9, where 1 is the maximum; inactive = score below 0.9). The settings on record: mRNA level, 48 h; actives raise or lower the signal. A digest of the protocol: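 XBP1 transcript by qRT-PCR (housekeeping-normalized: ACTB, GAPDH, POLR2A) after 48 h chemical treatment of HepaRG cells, 8-point half-log series topping at 100 uM, vehicle 0.5% DMSO. Gain and loss of signal fitted relative to DMSO.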

The nature of experiment [7]: LTEA_HepaRG_LDH_cytotoxicity: Cytotoxicity Assessment in the Life Technologies and Expression Analysis (LTEA) Assay (AID 2283563).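 As to AC50: LDH activity released into spent culture medium as a marker of cell death.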 Summed up:
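LDH release into culture medium read after 48 h chemical treatment of HepaRG cells. Duplicate wells, eight-point half-log series topping at 100 uM, 0.5% DMSO vehicle and baseline.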

Experiment [8] is described as follows: ATG_XTT_Cytotoxicity: Cytotoxicity Assessment in the Attagene TRANS-FACTORIAL HepG2 Assay (AID 2283584). A digest of the protocol:
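Viability endpoint from XTT after 24 h chemical exposure of reporter-transfected human HepG2 liver cells; signal loss fitted relative to DMSO negative control.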

Experiment [9] can be described thus: TOX21_p53_BLA_p2_viability: Viability Assessment in the Tox21 HCT-116 p53 Agonism Beta-lactamase Assay, Phase 2 (AID 2283591).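 Also: compound exposure lasted 16 h at 37 °C; actives lower the ATP signal meaning cytotoxicity.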 A digest of the protocol:
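HCT-116 p53-bla cells (4000/well) rested 5 h at 37C, then received compounds in DMSO (217-fold dilution) for 16 h at 37C, 5% CO2. After the CCF4 read, CellTiter-Glo was added; ATP luminescence was read after 30 min at room temperature.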

The target of experiment [10] is Cellular tumor antigen p53 (Homo sapiens) (UniProt P04637). The experiment in a line: TOX21_p53_BLA_p2_ratio: Tox21 HCT-116 p53 Agonism Beta-lactamase Assay, Ratio, Phase 2 (AID 2283592). Summed up: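 Gain-of-signal p53 agonism was scored from the beta-lactamase FRET ratio (460/530 nm, 405 nm excitation) in HCT116 cells treated 16 h at 37C, 5% CO2, with DMSO serving as negative control and baseline.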
Sequence of Cellular tumor antigen p53 (Homo sapiens) (P04637 whole entry, looked up): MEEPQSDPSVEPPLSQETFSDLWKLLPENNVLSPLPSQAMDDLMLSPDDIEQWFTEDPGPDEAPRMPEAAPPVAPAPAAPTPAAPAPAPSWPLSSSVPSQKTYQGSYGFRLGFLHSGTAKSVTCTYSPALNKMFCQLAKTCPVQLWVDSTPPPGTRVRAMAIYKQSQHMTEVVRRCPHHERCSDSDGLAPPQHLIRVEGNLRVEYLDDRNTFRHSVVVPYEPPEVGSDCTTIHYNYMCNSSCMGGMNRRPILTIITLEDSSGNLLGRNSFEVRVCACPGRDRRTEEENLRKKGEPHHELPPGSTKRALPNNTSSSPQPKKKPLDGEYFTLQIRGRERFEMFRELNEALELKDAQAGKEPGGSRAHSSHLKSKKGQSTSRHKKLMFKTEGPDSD

The nature of experiment [11]: TOX21_p53_BLA_p3_viability: Viability Assessment in the Tox21 HCT-116 p53 Agonism Beta-lactamase Assay, Phase 3 (AID 2283593).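 Also: cells exposed to compound for 16 h before reading.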 A digest of the protocol:
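HCT-116 cells (4000/well) rested 5 h at 37C, then got DMSO compounds by pin tool (217-fold dilution) for 16 h at 37C, 5% CO2. After the bla read, CellTiter-Glo was added and luminescence read at 30 min, room temperature.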

Experiment [12] in a line: TOX21_p53_BLA_p4_viability: Viability Assessment in the Tox21 HCT-116 p53 Agonism Beta-lactamase Assay, Phase 4 (AID 2283597).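 Also: hits lower the luminescence signal meaning cytotoxicity.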 A digest of the protocol:
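Following a 16 h exposure at 37C, the treated HCT116 wells were first read for the FRET ratio. They were then lysed with CellTiter-Glo, and ATP luminescence was recorded after 30 min at room temperature.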

Experiment [13] addresses Cellular tumor antigen p53 (Homo sapiens) (UniProt P04637). The experiment in a line: TOX21_p53_BLA_p5_ratio: Tox21 HCT-116 p53 Agonism Beta-lactamase Assay, Ratio, Phase 5 (AID 2283599). Summed up:
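HCT-116 cells carrying a p53-inducible beta-lactamase reporter were seeded at 4000 cells/well and dosed after 5 h with compound in DMSO (217-fold dilution). After 16 h at 37C, CCF4-AM substrate was added for 2 h, and the 460/530 nm emission ratio was scored as gain-of-signal versus DMSO.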

Experiment [14] is described as follows: TOX21_p53_BLA_p5_viability: Viability Assessment in the Tox21 HCT-116 p53 Agonism Beta-lactamase Assay, Phase 5 (AID 2283600). Summed up:
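After the 460/530 nm beta-lactamase measurement, the wells received an ATP-detection luciferase reagent; signal was read 30 min later at RT. Compound treatment lasted 16 h on cells pre-incubated 5 h post-seeding.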

Experiment [15] concerns the target Cellular tumor antigen p53 (Homo sapiens) (UniProt P04637). The experiment in a line: TOX21_p53_BLA_p4_ratio: Tox21 HCT-116 p53 Agonism Beta-lactamase Assay, Ratio, Phase 4 (AID 2283601). A digest of the protocol:
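HCT116 cells carrying an inducible beta-lactamase reporter were plated at 4000 cells/well, rested 5 h, then exposed to compounds in DMSO (217-fold dilution) for 16 h at 37C. CCF4-AM substrate was loaded 2 h at room temperature; 460/530 nm emission ratio scored gain-of-signal versus DMSO.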

The nature of experiment [16]: Tanguay_ZF_120hpf_MORT_legacy: (Legacy) Oregon State University Tanguay Lab 120 Hour Post-fertilization zebrafish Assay for Mortality (AID 2283633).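 As to AC50: fitted as increase in binary mortality versus DMSO negative control.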 Summed up: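 Static waterborne exposure from 6 to 120 hpf at 28C of single dechorionated wild-type (5D) embryos per well, 0.64% DMSO final. Death recorded present/absent by brightfield at 24 and 120 hpf.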
Experiment [17] in a line: Tanguay_ZF_120hpf_YSE_legacy: (Legacy) Oregon State University Tanguay Lab 120 Hour Post-fertilization zebrafish Assay for Yolk Sac Edema (AID 2283634).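 As to AC50: actives raise the incidence of yolk sac edema above the DMSO baseline.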 Summed up: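 Presence or absence of yolk sac edema was recorded at 120 hpf in surviving larvae. These were wild-type Tropical 5D embryos, chorion removed at 4 hpf, held in static exposure at 28C from 6 hpf with 0.64% DMSO vehicle.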

Experiment [18] is described as follows: Tanguay_ZF_120hpf_AXIS_legacy: (Legacy) Oregon State University Tanguay Lab 120 Hour Post-fertilization zebrafish Assay for Body Axis Malformation (AID 2283635). Summed up:
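Binary scoring of axis defects at 120 hpf under brightfield, fitted positive versus DMSO. Tropical 5D embryos, chorion removed by pronase at 4 hpf, were singly exposed in sealed, dark plates at 28C from 6 hpf; DMSO 0.64% final.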

In experiment [19] the target is Cellular tumor antigen p53 (Homo sapiens) (UniProt P04637). As to the kind of experiment: TOX21_p53_BLA_p3_ratio: Tox21 HCT-116 p53 Agonism Beta-lactamase Assay, Ratio, Phase 3 (AID 2283596). A digest of the protocol: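 HCT116 p53-bla cells (4000/well) given compound in DMSO (217-fold dilution) after 5 h, incubated 16 h at 37C. CCF4-AM substrate 2 h at room temperature; 460/530 nm emission ratio, gain fitted against DMSO.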

Structures are written as SMILES. Several values for one entry are separate records, joined by “and”; a condition that tells them apart may be missing. Identical values can stand only once. Inconclusive results are not listed. A structure can be active in one record and inactive in another. Activity calls are given as the source filed them. The calls were made as follows, unless noted: active = hit-call score of the fitted dose curve at least 0.9, where 1 is the maximum; inconclusive = response in the unintended direction; inactive = score below 0.9.

Usually AC50 stands for the midpoint of the concentration-response curve, whichever way the signal moves.

Take `c1ccc(Nc2ccccc2)cc1`: the outcome is “inactive” with TIMP1, TIMP1 (gene 7076); “inactive” in experiment [1]; “inactive” in experiment [2]; “inactive” in [3]; “inactive” in experiment [4]; “inactive” in [5]. Moreover, the outcome in [6], in experiment [7], in experiment [8], in experiment [9], in experiment [10] and in experiment [11] was inactive. In addition, the molecule was classed as inactive in experiment [12], in experiment [13], in [14], in experiment [15] and in experiment [18]. In addition, the AC50 is 26.2 µM (active) in experiment [16] and 12.2 µM (active) in experiment [17].
For the molecule `S=C(S)NCCNC(=S)S.[Mn+2].[S-]C([S-])=NCCN=C([S-])[S-].[Zn+2]`, the AC50 with TIMP1, TIMP1 (gene 7076) is 6.38 µM (active); in experiment [1], 1.21 µM (active) and 2.33 µM (active); in experiment [2], 699 nM (active) and 352 nM (active) and 513 nM (active); in [4] it was 1.25 µM (active) and 1.46 µM (active) and 1.2 µM (active); in experiment [5] it was 2.12 µM (active) and 1.74 µM (active); in experiment [6], 908 nM (active) and 953 nM (active). Moreover, the AC50 in [7] is 1.58 µM (active) and 1.57 µM (active) and 1.84 µM (active). Further, the outcome in the experiment with TIMP1, TIMP1 (gene 7076) was “inactive”; in [1] it was “inactive”; in [8], “inactive”; in experiment [16], “inactive”; in experiment [17], “inactive”; in [18], “inactive”.
For `CCOC(=O)NCCOc1ccc(Oc2ccccc2)cc1`, the outcome with TIMP1, TIMP1 (gene 7076) was “inactive”; in experiment [1] it was “inactive”; in experiment [4], “inactive”; in [5], “inactive”; in experiment [6], “inactive”; in experiment [9], “inactive”. For the same molecule, the molecule was called inactive in experiment [11], in [19], in experiment [12], in experiment [13], in experiment [14] and in experiment [15]. Moreover, the outcome in experiment [16], in experiment [17] and in [18] was inactive. For the same molecule, the AC50 in experiment [2] is 75.8 µM (active); in experiment [3], 82.8 µM (active); in [7], 82.2 µM (active); in [10] it was 38.1 µM (active).
